IL1B secr inh: qHTS for Inhibitors of Inflammasome Signaling: IL-1-beta AlphaLISA Primary Screen. THP-1 LPS/ATP IL-1B secretion, AlphaLISA, 16 h; hits give low values. activity change, % at 57.5 µM. 4.7% of 360,000 active; in the data active = activity change below about -50%; inconclusive = mostly about -30% to -49%
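THP-1 cells pretreated 1 hr with compounds (up to 57.5 uM final), then stimulated with LPS (250 ng/mL final) plus ATP (1.25 mM final); secreted IL-1B measured by AlphaLISA after 16 hr, decreased signal indicating inhibition.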
DT40 TDP1 CPT: qHTS for Inhibitors of human tyrosyl-DNA phosphodiesterase 1 (TDP1): qHTS in cells in presence of CPT; chicken DT40 Tdp1-/-;hTDP1 cells + 20 nM CPT, ATP luminescence, 48 h; Potency, µM (titrated, usually from 46.2 µM), without a hit: at the top dose activity change, negative = growth inhibition, hits mostly inhibitors; 12% of 420,000 active; note: potency is the fitted concentration of half-maximal effect; nearly all actives have a fitted effect of over 55% in size
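Cell growth measured by CellTiter-Glo luminescence after a minimum 48 h, 37 C compound exposure with 20 nM CPT in Tdp1-knockout DT40 cells stably expressing hTDP1, seeded 400/well; qHTS titration format.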
HT1080NT lethal: qHTS for induction of synthetic lethality in tumor cells producing 2HG: qHTS for the HT-1080-NT fibrosarcoma cell line | HT-1080-NT fibrosarcoma viability, CellTiter-Glo ATP luminescence, 48 h | AID 686970, 2013 | Potency, µM (doses to about 46.1 µM), inactives show at the top dose activity, negative = less viability, actives largely listed as cytotoxic | 1.6% of 360,000 active;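 note: NT is the 2HG producing partner of a matched IDH1 knockdown line; potency is the fitted concentration of half-maximal effect; 0% = DMSO-treated cells and -100% = media-only wells without cells; nearly all actives have a fitted effect of over 55% in size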
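A 48-hour cytotoxicity screen used HT-1080-NT cells plated 2 hours before compound delivery. ATP-based CellTiter-Glo luminescence measured viability, normalized to DMSO and no-cell controls.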
HT1080 IDH1KD tx: qHTS for induction of synthetic lethality in tumor cells producing 2HG: qHTS for the HT-1080-IDH1KD cell line | HT-1080 IDH1 knockdown viability, ATP luminescence, 48 h | Potency, µM (doses to about 46.1 µM), for the others: top-dose activity, negative = toxicity, hits mostly cytotoxic | 2% of 360,000 active;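 note: potency is the fitted concentration of half-maximal effect; 0% = DMSO wells and -100% = cell-free medium wells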
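IDH1KD HT-1080 cells, 750/well, RPMI + 5% FBS; compound pinned after 2 h settling; 48 h, 37 °C; CellTiter-Glo luminescence; % activity normalised to DMSO and no-cell wells; curves fitted, classed by r2 and efficacy.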
TDP1 cell noCPT: qHTS for Inhibitors of human tyrosyl-DNA phosphodiesterase 1 (TDP1): qHTS in cells in absence of CPT; DT40 Tdp1-/- hTDP1 cells, no CPT, ATP luminescence, 48 h; Potency, µM (highest dose often 46.2 µM), inactives show at the top dose activity change, negative = growth inhibition, actives largely listed as inhibitors; 15% of 420,000 active; AID 686978, 2013; note: potency is the fitted concentration of half-maximal effect; nearly all actives have a fitted effect of over 55% in size
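Stably hTDP1-transfected Tdp1-null chicken DT40 cells were treated with library compounds minus camptothecin and grown for at least 48 hr at 37 °C, after which cellular ATP was quantified by luminescence.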
* = called active by the depositor; ? = inconclusive; / = no result given; ! = not active in a repeat; [ ] = dose if it differs, or a comment. Rows were chosen to be rich in hits. Some 19% of all compounds tested hit in one or more screens of this group. Unless noted, calls come from the whole dose curve; as a rule, active = well fitted curve in the direction sought with a large enough effect; inconclusive = small, poorly fitted or top-dose-only effect, or another doubt; inactive = no such curve, though single readings can be large; an effect the other way counts as inactive or inconclusive. Unless noted, % is set by controls: 0 for no effect and ±100 for the full control effect.

SMILES	IL1B secr inh	DT40 TDP1 CPT	HT1080NT lethal	HT1080 IDH1KD tx	TDP1 cell noCPT
CCOC(=O)c1ccc(Nc2cc(C)nc(N3CCOCC3)n2)cc1	8.6	-23.9%	?	?	?
COCCSc1ccccc1C(=O)Nc1cc(C)ccn1	10.1	?	0.9%	-0.8%	23.1µM*
COc1cccc(-n2cc(C(=O)NC(C)C)c3ccccc3c2=O)c1	26.3	5.1%	1.2%	9.0%	-2.4%
COc1cc(NC(=S)NC(=O)CC(C)C)ccc1NC(=O)c1cc2ccccc2o1	0.0	?	7.6%	16.4%	?
COc1ccc(-c2cc(=O)c(C(=O)c3ccc(C)cc3)n[nH]2)cc1	-0.4	-4.6%	-1.6%	-1.8%	3.7%
CSc1ccc(Cn2c(C)c(C(=O)NCc3ccc(Cl)c(Cl)c3)sc2=O)cc1	-58.2*	?	-24.7%	-14.1%	?
COc1ccc(-c2ccc(/C=N/NC(=O)Cc3nnc(N)s3)o2)cc1Cl	-16.3	?	9.6%	2.2%	18.4µM*
Cc1c(NC(=O)c2cc(-c3cccc(Cl)c3)on2)c(=O)n(-c2ccccc2)n1C	-3.4	-18.9%	0.0%	0.1%	?
C/C(CC(=O)NC1CCCCC1)=N\NC(=O)Cc1ccc(-c2ccccc2)cc1	11.9	2.7%	7.5%	13.8%	-17.1%
CCOC(Cn1c(SCc2cc(C(C)=O)ccc2OC)nc2ccccc2c1=O)OCC	17.4	1.4%	0.1%	-8.1%	-4.3%
O=C(Nc1ccccc1-c1ccccc1)NC1CC2CCCC(C1)N2Cc1ccc(F)cc1 (centres undefined)	-60.7*	20.6µM*	-17.1%	-17.1%	23.1µM*
COc1ccc(CN2CCOc3ccc(C(O)c4cccnc4)cc3C2)cc1O (centres undefined)	/	3.7%[9.04 µM]	/	/	-18.7%
O=[N+]([O-])c1cc(S(=O)(=O)N2CCCCCC2)ccc1Cl	-103.5*	?	23.1µM*	?	8.2µM*
CCCCOc1ccc(C(=O)NCC(=O)NC(C)CCc2ccccc2)cc1 (centres undefined)	-6.5	-5.0%	-12.5%	-7.9%	-11.6%
CCC(=O)c1ccc(OCC(O)CNC(C)c2ccccc2)cc1 (centres undefined)	2.9	?	-25.4%	-14.2%	?
O=S(=O)(NC1CC1)c1ccc(Cl)cc1F	3.2	-4.0%	6.4%	4.9%	13.6%
C#CCN1C(=O)C(O)(CC(=O)c2cccc(OC)c2)c2ccccc21 (centres undefined)	40.2	5.8µM*	-3.6%	-8.3%	4.61µM*
Cc1ccc(NC(=O)COc2ccc3c(c2)CCC3)nc1	-8.4	3.8%	-18.0%	-12.2%	-25.9%
CC12CCC(O)CC1=CCC1C2CCC2(C)c3[nH]ncc3CC12 (centres undefined)	25.2	-21.9%	-24.7%	?	-15.2%
COc1ccc(O)c(CN2CCCC(C(=O)Nc3cccc(-n4cccn4)c3)C2)c1 (centres undefined)	-6.2	?	-0.2%	1.5%	?
CC(=O)OCC(=O)[C@@]12OC(C)(C)OC1CC1C3CC(F)C4=CC(=O)C=C[C@@]4(C)[C@@]3(F)C(O)C[C@]12C (some centres undefined)	/	8.2%	/	/	-1.1%
CC1(C(=O)Nc2ccc3c(c2)OCCO3)CSCC(=O)N1CCc1ccccc1F (centres undefined)	-10.6	-37.5%	-10.3%	-13.4%	-26.8%
CN(Cc1ccccc1)C(=O)C1CCCN(Cc2ccc(Cl)cc2)C1 (centres undefined)	?	-94.9%	-18.0%	-21.8%	25.9µM*
O=S1(=O)N[C@H](Cc2ccccc2)COc2cccc(N3CCC[C@H]3CO)c21	-10.4	-23.2%	-2.1%	4.2%	-17.3%
CCN(CC)CCSc1nc2c([nH]1)c(=S)n(C)c(=O)n2C	-24.2	4.11µM*	7.0%	5.1%	5.17µM*
SMILES	IL1B secr inh	DT40 TDP1 CPT	HT1080NT lethal	HT1080 IDH1KD tx	TDP1 cell noCPT
Cc1cc(-n2c(C)cc(C(=S)N3CCOCC3)c2C)ccc1Br	?	14.6µM*	6.8%	-2.1%	16.4µM*
CN(C)c1ccc(/C=C/c2cc(/C=C/c3ccc(N(C)C)cc3)c3ccccc3n2)cc1	/	?	/	/	11.2µM*
COc1ccc(S(=O)(=O)N2CCOCC2)cc1NC(=O)Cc1c(Cl)cccc1Cl	0.0	?	0.6%	2.2%	?
COc1ccc(C(CC(=O)O)NS(=O)(=O)c2ccc3c(c2)NC(=O)CO3)cc1 (centres undefined)	9.9	-20.2%	-1.8%	-0.3%	9.3%
Cc1ccc(S(=O)(=O)c2nnn3c2nc(NCc2ccc4c(c2)OCO4)c2sccc23)cc1C	/	?	/	/	23.1µM*
NC(=O)CCC(=O)N1CCCC(C(=O)c2ccc(C(F)(F)F)cc2)C1 (centres undefined)	-4.1	-14.1%	11.5%	7.4%	18.6%
Cc1cc(-c2ccccc2)nc2cc(C(=O)NCCCn3ccnc3)nn12	?	5.0%	12.9%	11.3%	6.6%
CCOc1cc(C(=O)Nc2cc(C)ccn2)cc(OCC)c1OCC	-2.2	18.4µM*	-17.2%	-22.6%	?
CCOc1ccc(-n2c(C)nc3cc(C(=O)NCc4ccc(C)cc4)ccc32)cc1	/	?	/	/	16.4µM*
CCCCCCCCCCCCOCCCN	/	-21.1%	/	/	?
CSc1ccccc1NC(=O)CN(c1ccccc1Br)S(C)(=O)=O	0.0	-24.6%	9.6%	7.9%	?
Cc1ccccc1CNc1ccc(C(CC(N)=O)NC(=O)c2ccccc2)cc1[N+](=O)[O-] (centres undefined)	-78.4*	16.4µM*	-3.5%	-1.5%	23.1µM*
COc1ccc(NC(=O)Cn2c(=O)oc3cc(S(=O)(=O)N4CCCC4)ccc32)c(OC)c1	11.1	?	-11.2%	0.9%	?
CC(=O)Nc1cccc(C(=O)NNC(=O)c2ccccc2-n2cccc2)c1	0.4	-6.8%	6.8%	7.3%	25.9%
O=C(Nc1sc2c(c1C(=O)NCCO)CCCC2)c1ccco1	-59.2*	-6.9%	12.7%	3.4%	-5.3%
Cc1ccc2[nH]c3c(c2c1)CCC3=O	13.9	-4.4%	0.0%	-14.6%	-10.4%

Bioassay records: PubChem BioAssay, National Center for Advancing Translational Sciences (NCATS)
